# Sampled rows, rich in hits. Any-hit rate of the full collection: about 11%.
# Pf growth 48h: inhibits P. falciparum growth in the first generation, 48 h | P. falciparum luciferase growth in erythrocytes, 48 h | actives 5.9% (n = 310,000) | Potency, µM (highest dose often 28.7 µM), inactives show top-dose activity change, negative = inhibition, most hits filed as inhibitors | AID 504832; note: % is set by controls: 0 for no effect and ±100 for the full control effect
#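 Erythrocytes infected with P. falciparum carrying an integrated firefly luciferase reporter (2% hematocrit, 0.1% parasitemia final) were exposed to compounds in RPMI 1640 with 0.5% Albumax at 37 C, 5% CO2. Growth inhibition was scored as reduced luminescence.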
# HCV inh: blocks hepatitis C virus; Potency, µM (titrated, usually from 41.8 µM), inactives show at the top dose activity change, negative = inhibition, most hits filed as inhibitors; actives 3.4% (n = 340,000); Huh7.5.1 HCVcc-Cre infection, luciferase reporter, 44 h; note: % is set by controls: 0 for no effect and ±100 for the full control effect
#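 After 44 h co-culture of compound, cells and HCVcc-Cre (~0.5 moi), substrate is added for 15 min at room temperature and luciferase measured over 15 sec. Cells were seeded at 1,000/well and pre-cultured 4 h.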
# Vaccinia mCherry: inhibitors of vaccinia virus infection (mCherry reporter signal); AID 720579; Vaccinia virus mCherry reporter infection, fluorescence; Potency, µM (series often up to 36.5 µM), for the others: at the top dose activity change, negative = inhibition, actives largely listed as inhibitors; actives 0.63% (n = 310,000); calls by dose curve; tested in A549 cells; note: % is set by controls: 0 for no effect and ±100 for the full control effect; nearly all actives have a fitted effect of over 35% in size
# Pf growth 96h: P. falciparum growth inhibition at 96 hour, primary screen for plastid delayed-death inhibitors; P. falciparum luciferase reporter growth, 96 h; Potency, µM (highest dose often 28.7 µM), for inactives: at the top dose activity change, negative = inhibition, actives largely listed as inhibitors; actives 6.9% (n = 320,000); AID 504834; note: % is set by controls: 0 for no effect and ±100 for the full control effect
#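 Two parasite generations (96 h, 37 C, 5% CO2) of compound exposure in infected erythrocytes (0.05% parasitemia, 2% hematocrit). Luciferase-reporter P. falciparum; decreased luminescence indicates inhibited growth, aimed at apicoplast-acting delayed death.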
# NS1 function inh: inhibitors of influenza NS1 protein function; AID 2326; Potency, µM (series often up to 46.1 µM), inactives show top-dose activity, positive = more growth; actives 0.4% (n = 270,000); calls by dose curve; note: actives are rising curves; nearly all actives have a fitted effect of over 50% in size
#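 S. cerevisiae expressing influenza A NS1, grown in glucose, washed, then diluted 1:100 into pH 6.0 -URA galactose medium with 23 nl compound. Growth recovery read as OD600; NS1-free strain serves as control.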
# VACV Venus inh: vaccinia inhibition (Venus reporter). Vaccinia virus Venus reporter expression, fluorescence. Potency, µM (top dose mostly 36.5 µM), for the others: at the top dose activity change, negative = inhibition, most hits filed as inhibitors. actives 0.46% (n = 330,000). AID 720580; calls by dose curve; tested in A549 cells; note: % is set by controls: 0 for no effect and ±100 for the full control effect; nearly all actives have a fitted effect of over 30% in size
# * hit, by the source's call; i = inactive; ? = inconclusive; · = no result given; [ ] = dose if it differs, or a comment. Unless noted, calls come from the whole dose curve; as a rule, active = well fitted inhibition curve with a large enough effect; inconclusive = small, poorly fitted or top-dose-only effect, or another doubt; inactive = no such curve, though single readings can be large or run the other way. Potency is the fitted concentration of half-maximal effect.
SMILES,Pf growth 48h,HCV inh,Vaccinia mCherry,Pf growth 96h,NS1 function inh,VACV Venus inh
CCCC(=O)N1CCN(c2ccc(NC(=O)c3cc4ccccc4o3)cc2Cl)CC1,1.5µM*,2.2µM*,·,7%,-68%,10µM*
CCN(CC)CCOC(=O)c1ccc(NC(=O)c2ccc(Cl)c(S(=O)(=O)N3CCCCCC3)c2)cc1,?,?,?,4.1µM*,·,-15%
CCN(CC)c1ccc(N/C(N)=N/c2nc(C(F)(F)F)cc(=O)[nH]2)cc1,-16%,-5%,-16%,8%,·,-12%
COc1ccc(C2CC(c3ccccc3)=NN2c2ccc(S(N)(=O)=O)cc2)cc1 (stereo not drawn),13µM*,?,?,?,24%,-21%
CCCCCC(=O)NC(=S)Nc1ccc2oc(=O)ccc2c1,-12%,20%,-2%,13µM*,1%,-4%
CC(=O)c1c(C)oc2ccc(NS(=O)(=O)c3ccc(C(C)C)cc3)cc12,·,·,-10%,·,·,-10%
CCOc1cc(NC(=O)c2ccco2)c(OCC)cc1NC(=O)COc1ccccc1C,·,?,·,·,13%,·
O=C1OC(C(=O)Nc2ccccc2)Cc2ccccc21 (stereo not drawn),45%,1%,-14%,67%,·,-16%
CCc1ccc(N2C=C(C(=O)OC)C(c3cccc4ccccc34)C(C#N)=C2N)cc1 (stereo not drawn),·,·,6.3µM*,·,·,-8%
Cc1ccc(N=Nc2c(N)[nH]n3c(=O)cc(-c4ccccc4)nc23)cc1,?,13µM*,6%,?,8%,0%
CC1CN(CC(O)COc2ccccc2C(C)(C)C)CC(C)O1 (stereo not drawn),2.3µM*,-11%,-21%,8.3µM*,0%,-19%
CC1CCc2c(sc3ncnc(NCc4cccnc4)c23)C1 (stereo not drawn),?,25µM*,·,-6%,·,·
COc1ccc(S(=O)(=O)N(C)C)cc1NC(=O)c1ccc2c(c1)NC(=O)C(C)S2 (stereo not drawn),9.3µM*,?,·,5.2µM*,·,·
O=C(N/N=C/c1ccc2c(c1)OCO2)c1ccc2c(c1)OCCO2,118%,5%,?,78%,-3%,-28%
CSCCC(NC(=O)c1ccccc1Cl)C(=O)NCCc1ccccn1 (stereo not drawn),·,-1%,·,·,·,·
CC(=O)c1ccc(C)cc1OC(=O)c1cccc(F)c1,9%,17%,-16%,-24%,·,-1%
COc1ccc(Cl)cc1NC(=O)CN(C1CCCCC1)S(C)(=O)=O,2%,4.5µM*,·,?,-15%,·
COc1cccc(NC(=O)N2CCCC2C(=O)NC2CC2)c1 (stereo not drawn),1%,11%,-11%,-11%,0%,-7%
CC(=O)c1cccc(NC(=O)COC(=O)c2ccc3c(c2)OCO3)c1,24%,9%,·,10%,·,·
CC(=O)NC(CCS(C)(=O)=O)C(=O)Nc1cc(Cl)ccc1Cl (stereo not drawn),21%,10%,i,25%,-7%,-4%
O=C(Nc1cccc(S(=O)(=O)C(F)F)c1)c1ccc(S(=O)(=O)N2CCCCC2)cc1,-15%[5.75 µM],?,?,-5%[5.75 µM],·,?
O=C1NC(Cc2ccc(O)cc2)c2nc3cc(Cl)ccc3c(=O)n2-c2cc(Cl)ccc21 (stereo not drawn),·,25µM*,?,·,·,?
Cc1nc2sccn2c(=O)c1S(=O)(=O)Nc1cc(Cl)ccc1O,·,·,-26%,·,·,-15%
COc1cc2c(cc1OC)CN(C1CCCN(Cc3cccc(C(C)=O)c3)C1)CC2 (stereo not drawn),·,3%,·,·,·,·
CCCCCCN1C=C/C(=C\C=C(C#N)C#N)c2ccccc21,?,?,21%,?,9%,33%
SMILES,Pf growth 48h,HCV inh,Vaccinia mCherry,Pf growth 96h,NS1 function inh,VACV Venus inh
C=CCC[C@@H](Cc1ccc(F)cc1)C(=O)OC[C@@H](Cc1c[nH]c2ccccc12)NC(=O)[C@@H](CC=C)CC(=O)N(CCO)Cc1ccccc1,·,?,-23%,·,·,?
CCc1ccc(NC(=O)COC(=O)CCCC2=NS(=O)(=O)c3ccccc3N2)cc1,10%,32%,-2%,?,·,-7%
CC(N)[C@H](O)c1ccc(O)c(O)c1 (stereo partly drawn),·,·,-9%,·,-5%,-5%
COCCC1CCCCN1C(=O)c1cc(COc2ccc(-n3cncn3)cc2)on1 (stereo not drawn),11%,10µM*,-20%,?,-4%,-21%
COc1cc2cc(CN(Cc3nnnn3Cc3ccco3)C3CCCCC3)c(=O)[nH]c2cc1OC,8.3µM*,-7%,·,·,-8%,-17%
[O-]/C(=C(\C(=S)Nc1cccc2ccccc12)[n+]1ccccc1)c1ccc2c(c1)OCCO2,·,-12%,·,5.9µM*,16%,·
Cc1ccc2[nH]cc(/C=C/c3cc[n+](C)cc3)c2c1,-1%[0.00184 µM],?,?,?,5%,51%
CN(C)c1ccc(NC(=O)Nc2csc3ccccc23)cc1,?,-29%,-20%,5.2µM*,14%,-6%
CC(=O)N1CCN(C(=O)c2cccc(S(=O)(=O)N3CCN(c4ccccc4)CC3)c2)CC1,?,4%,·,-30%,·,·
COc1ccc(COC(=O)c2cc([N+](=O)[O-])ccc2N2CCOCC2)cc1F,?,32µM*,?,?,·,?
CC(C)(C)OC(=O)C[C@@H]1C/C=C\C[C@H](CC(=O)N(CCO)Cc2ccccc2)C(=O)N2CCC[C@H]2COC1=O,·,1.1µM*,-10%,·,·,-12%
Clc1ccc(-c2nnc(-c3cccc4ccccc34)o2)cc1,·,?,-27%,·,·,4%
CC1(C)S[C@@H]2[C@H](NC(=O)COc3ccccc3)C(=O)N2C1C(=O)OCC1CCCCC1 (stereo partly drawn),·,7%,i,·,·,-6%

# From PubChem
